Our source for the z-score and composite z-score values is PubChem BioAssay.

Molecules are shown by their SMILES. Active and inactive are the calls of the source. Unless noted, how the calls were made is not given here.

Experiment [1] can be described thus: HepG2 liver cancer cell viability effects, profiling panel, resazurin fluorescence, 24 h, PK04 Diversity Set (AID 1172). Further: test concentration not given here. As to conditions: higher = more signal. In general terms: Alamar Blue is a resazurin reagent that responds to reducing activity.
Experiment [2] is described as follows: basal S. cerevisiae growth modulation, no modifier, primary screen, OD600, strain BY4716, 24 h, basal condition (AID 1173). To be noted: OD600, 24 h, higher = more signal, called active from +8 up or from −8 down.
A short description of experiment [3]: MM1S myeloma cell viability, profiling panel, resazurin fluorescence, basal, 24 h, PK04 Diversity Set (AID 1174).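 Further: MM1S multiple myeloma cell line; test concentration not given here.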 As to conditions: higher = more signal, called active from +8 up or from −8 down.
In experiment [4] the target is Dihydroorotate dehydrogenase (quinone), mitochondrial (Plasmodium falciparum (isolate 3D7)) (UniProt Q08210). Description: PfDHODH enzyme inhibitors, primary screen, biochemical, C-terminal His tag, absorbance 600 nm (AID 1175).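 Further: recombinant parasite enzyme with a five histidine tag at its C terminus; test concentration not given here.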 As to conditions: DCIP absorbance 600 nm, higher = more signal, called active from +8 up or from −8 down.
Experiment [5] can be described thus: P. aeruginosa biofilm formation inhibitors, primary screen, strain PAO1, LB-PBS medium, absorbance 600 nm (AID 1176). Further: test concentration not given here. As to conditions: P. aeruginosa PAO1 growth/biofilm, A600, 12 h; higher = more signal.
Experiment [6] can be described thus: S. cerevisiae RM11-1a growth modifiers, primary screen, strain RM11-1a, OD600, basal, 24 h (AID 1177).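 Further: cultures grown under basal conditions with no added stressor; test concentration not given here.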 To be noted: OD600, 24 h, higher = more signal, called active from +8 up or from −8 down.
The nature of experiment [7]: E. coli acrAB mutant growth effects, primary screen, E. coli filamentation inducers, strain DRC39, OD650, 24 h (AID 1178).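 Further: growth measured as culture turbidity by optical density at 650 nm; test concentration not given here.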 As to conditions: higher = more signal, called active from +8 up or from −8 down.
Experiment [8] in a line: E. coli acrAB mutant growth effects, primary screen, E. coli filamentation inducers, strain DRC39, OD650, 48 h (AID 1179).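 Further: screen aims at cell division blockers that make cells filament.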 To be noted: E. coli DRC39 delta-acrAB growth, higher = more signal, called active from +8 up or from −8 down.
Experiment [9] is described as follows: RPMI8226 myeloma cell viability, profiling panel, resazurin fluorescence, basal, 24 h, PK04 Diversity Set (AID 1180).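 Further: RPMI8826 multiple myeloma cell line at 5000 cells per well; test concentration not given here.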 As to conditions: higher = more signal.
Experiment [10] addresses E3 ubiquitin-protein ligase XIAP (Homo sapiens) (UniProt P98170). Description: XIAP binders, primary screen, biophysical, small-molecule microarray, fluorescence 635 nm (AID 1181).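 Further: score merges 667 nm emission and signal to noise over triplicate slides.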 As to conditions: small-molecule microarray binding, higher = more signal.

Dihydroorotate dehydrogenase (quinone), mitochondrial (Plasmodium falciparum (isolate 3D7)), sequence (Q08210 whole entry, looked up): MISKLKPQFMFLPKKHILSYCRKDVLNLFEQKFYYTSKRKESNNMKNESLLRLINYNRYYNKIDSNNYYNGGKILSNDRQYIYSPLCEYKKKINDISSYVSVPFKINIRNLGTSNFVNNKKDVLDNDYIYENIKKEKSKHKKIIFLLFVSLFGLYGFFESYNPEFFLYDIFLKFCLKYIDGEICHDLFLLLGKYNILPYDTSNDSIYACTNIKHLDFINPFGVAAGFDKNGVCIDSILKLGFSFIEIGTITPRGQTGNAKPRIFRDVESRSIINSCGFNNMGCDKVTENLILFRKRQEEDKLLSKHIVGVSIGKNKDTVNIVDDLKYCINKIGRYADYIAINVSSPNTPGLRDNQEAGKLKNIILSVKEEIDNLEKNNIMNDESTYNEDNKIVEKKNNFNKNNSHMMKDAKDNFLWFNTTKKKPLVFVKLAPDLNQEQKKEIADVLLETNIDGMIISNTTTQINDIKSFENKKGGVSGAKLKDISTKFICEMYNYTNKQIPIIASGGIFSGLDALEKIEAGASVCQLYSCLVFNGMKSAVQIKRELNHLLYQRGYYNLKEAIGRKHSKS
E3 ubiquitin-protein ligase XIAP (Homo sapiens), sequence (P98170 whole entry, looked up): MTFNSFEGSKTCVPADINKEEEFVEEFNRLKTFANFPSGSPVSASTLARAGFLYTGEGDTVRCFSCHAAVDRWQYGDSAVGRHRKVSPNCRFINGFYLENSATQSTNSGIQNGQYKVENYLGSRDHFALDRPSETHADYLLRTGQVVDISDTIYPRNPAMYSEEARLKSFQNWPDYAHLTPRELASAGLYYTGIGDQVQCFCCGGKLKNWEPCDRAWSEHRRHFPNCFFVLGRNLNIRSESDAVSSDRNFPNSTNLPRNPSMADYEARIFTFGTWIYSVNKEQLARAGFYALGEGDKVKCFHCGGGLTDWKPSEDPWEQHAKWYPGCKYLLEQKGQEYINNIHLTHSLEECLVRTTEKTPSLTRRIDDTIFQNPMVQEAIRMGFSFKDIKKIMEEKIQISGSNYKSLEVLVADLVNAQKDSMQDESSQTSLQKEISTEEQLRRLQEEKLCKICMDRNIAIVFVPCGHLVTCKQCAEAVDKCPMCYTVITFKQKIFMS

With `CC1=C[C@@]2(CO)C(=O)[C@]3(CO3)[C@@H]1[C@H]1[C@]2(C)C=C(CO)C(=O)[C@]12CO2`, the z-score in experiment [1] was 0.693; in experiment [2], -2.6 (inactive); in experiment [3] it was -0.54 (inactive); in experiment [5], -0.614 (inactive); in experiment [6], -0.813 (inactive); in [7] it was 0.477 (inactive). For the same molecule, the z-score in experiment [8] is 0.655 (inactive); in [9], 0.483. The composite z-score in experiment [4] was -2.12 (inactive); in experiment [10] it was -0.227.

`CCCC[C@@H](O)C1=C(COc2ccccc2)C[C@H]2C(=O)N(C)C(=O)[C@H]2[C@H]1CO`: the z-score in experiment [1] was -0.0624; in experiment [2], -3.78 (inactive); in experiment [3] it was 0.147 (inactive); in [5] it was 0.613 (inactive); in experiment [6], -3.3 (inactive); in experiment [7], 1.6 (inactive). Further, the z-score in experiment [8] was 1.41 (inactive); in [9], 0.296. For the same molecule, the values for the composite z-score in [4] and in [10] were -1.85 (inactive) and -0.127, respectively.

Take `COCCCNC(=O)[C@]1(CCS(=O)(=O)c2ccccc2)N=C(c2ccc(OCCCO)cc2)O[C@@H]1c1ccccc1CN=[N+]=[N-]`: the z-score in experiment [1] is -0.776; in experiment [2], 1.67 (inactive); in experiment [3], -3.5 (inactive); in experiment [5], 0.438 (inactive); in experiment [6] it was 1.62 (inactive); in experiment [7], 0.0971 (inactive). Besides, the z-score in experiment [8] was 0.748 (inactive); in experiment [9], -0.601. Moreover, the values for the composite z-score in [4] and in [10] were 0.36 (inactive) and 0.481, respectively.

For `OCC1CC(c2ccccc2)=NO1` (stereo not given), the z-score in experiment [1] was -0.107; in experiment [2], -1.09 (inactive); in experiment [3] it was -0.85 (inactive); in experiment [5] it was -0.201 (inactive); in experiment [6] it was 0.309 (inactive); in experiment [7] it was -0.075 (inactive). In addition, the z-score in [8] is 0.194 (inactive); in [9], 0.886. Further, the values for the composite z-score in [4] and in experiment [10] were -0.17 (inactive) and -0.158, respectively.

Turning to `CCCC[C@@H]1C[C@H]1[C@@H](NC(=O)c1ccccc1)c1ccc(C(F)(F)F)cc1`, the z-score in experiment [1] is 1.09; in experiment [2], 0.628 (inactive); in experiment [3] it was 0.142 (inactive); in [5] it was 0.479 (inactive); in experiment [6], 0.176 (inactive); in experiment [7], 0.1 (inactive). Moreover, the z-score in [8] is 0.155 (inactive); in [9] it was 0.329. Further, the values for the composite z-score in experiment [4] and in experiment [10] were 0.573 (inactive) and -0.369, respectively.

`CC(CO)N1C(=O)[C@@H]2[C@H]3C(=O)OCC=C[C@H]3OC23C=CCN(Cc2ccccc2)C(=O)[C@@H]13` (stereo not given in full): the z-score was 1.44 in [1]; -0.319 (inactive) in [2]; 1.01 (inactive) in experiment [3]; 0.745 (inactive) in experiment [5]; -1.21 (inactive) in experiment [6]; 0.518 (inactive) in experiment [7]. Besides, the z-score in [8] is 0.075 (inactive); in experiment [9] it was 1.28. Moreover, the composite z-score in experiment [4] is -1.07 (inactive); in [10] it was 0.184.

In the case of `COC(=O)[C@@]1(Cc2ccc(F)cc2)[C@H]2c3cc(C(=O)N4CCCC4)n(CCc4ccc(O)c(O)c4)c3C[C@H]2CN1C(=O)c1ccccc1`, the z-score in [1] was -1.48; in experiment [2] it was 1.78 (inactive); in [3], -1.07 (inactive); in [5], 1.78 (inactive); in experiment [6] it was 1.78 (inactive); in [7], -0.265 (inactive). Also, the z-score is -0.177 (inactive) in experiment [8] and -0.795 in [9]. Further, the composite z-score in experiment [4] is -0.0926 (inactive); in [10] it was 0.32.

Take `Cc1cc(C)cc(N2C(=O)CSC2c2cccc([N+](=O)[O-])c2)c1` (stereo not given): the z-score in [1] was -0.654; in experiment [2], -0.899 (inactive); in [3], -1.81 (inactive); in experiment [5], -0.242 (inactive); in [6], 0.265 (inactive); in experiment [7], 0.837 (inactive). In addition, the z-score in experiment [8] was 0.384 (inactive); in experiment [9], -0.341. Moreover, the composite z-score in experiment [4] is -1.39 (inactive); in [10], 0.0808.

As to `C[C@]1(C(=O)NC2CC2)c2ccccc2C(=O)N(Cc2ccccc2)[C@H]1c1ccc(CO)cc1`, the z-score in experiment [1] was -0.0738; in [2] it was -0.886 (inactive); in experiment [3], 1.62 (inactive); in experiment [5], 0.553 (inactive); in [6], -1.02 (inactive); in experiment [7] it was 0.809 (inactive). Moreover, the z-score in experiment [8] was 0.653 (inactive); in [9] it was 1.08. For the same molecule, the composite z-score in experiment [4] is -0.806 (inactive); in experiment [10] it was -0.234.

On to `COc1ccc(C#Cc2ccc3c(c2)[C@]2(C(=O)N3)[C@H](c3ccc(O)cc3)N3[C@H](c4ccccc4)[C@H](c4ccccc4)OC(=O)[C@H]3[C@@H]2C(=O)O)cc1`, for which the z-score is 0.275 in experiment [1]; -1.16 (inactive) in [2]; 0.504 (inactive) in experiment [3]; 1.15 (inactive) in [5]; 0.0708 (inactive) in experiment [6]; 0.355 (inactive) in experiment [7]. The z-score in experiment [8] was -0.341 (inactive); in experiment [9], 0.801. The composite z-score in experiment [4] was -2.78 (inactive); in [10], 0.126.

Turning to `C=C[C@@H](COC(C)=O)N(C(=O)OC(C)(C)C)S(=O)(=O)c1ccc(Br)cc1`, the z-score was -0.19 in experiment [1]; -3.49 (inactive) in experiment [2]; -2.19 (inactive) in [3]; -0.938 (inactive) in [5]; 0.317 (inactive) in [6]; -0.0872 (inactive) in experiment [7]. Further, the z-score in [8] was 0.499 (inactive); in [9], -0.288. Besides, the composite z-score in experiment [4] was -1.25 (inactive); in experiment [10] it was 0.0618.

Take `COc1ccc([Si](C)(C)[C@@H]2[C@@H](CC(=O)N(CCO)Cc3ccccc3)O[C@]3(C(=O)N(c4ccccc4)c4ccccc43)[C@H]2C)cc1`: the z-score was -2.66 in experiment [1]; -1.74 (inactive) in [2]; -5.11 (inactive) in [3]; 1.26 (inactive) in experiment [5]; 0.525 (inactive) in experiment [6]; 1.21 (inactive) in experiment [7]. Further, the z-score was 1.1 (inactive) in [8] and -5.53 in [9]. Further, the results for the composite z-score in [4] and in [10] were 0.818 (inactive) and -0.112, respectively.

For `COC(=O)[C@H](Cc1ccccc1)N1CC(/C=C/C2CC2)=C[C@H]1[C@H](O)Cc1ccccc1`, the z-score was -0.57 in [1]; -2.67 (inactive) in experiment [2]; -3.01 (inactive) in [3]; 0.188 (inactive) in experiment [5]; -0.55 (inactive) in experiment [6]; -0.0993 (inactive) in experiment [7]. The z-score is -0.0274 (inactive) in experiment [8] and -2.71 in [9]. Besides, the composite z-score in experiment [4] is -0.258 (inactive); in [10], -0.102.
